Data published in PubChem BioAssay AID2113 (National Center for Advancing Translational Sciences (NCATS), 2009).
Results filed as inconclusive are left out. A number with no mark means an inactive call. Active and inactive are the calls of the source. Calls follow the shape of the dose curve; as a rule, active = well fitted curve in either direction with a large enough effect; inconclusive = small, poorly fitted or top-dose-only effect; inactive = no such curve, though single readings can be large or run the other way.

What follows are compounds tested against Lysosomal alpha-glucosidase (Homo sapiens) (UniProt P10253) (assay: Confirmation of Inhibitors and Activators of Human alpha-Glucosidase From Spleen Homogenate). Conditions: alpha-glucosidase enzyme activity; series mostly up to 60.5 µM; activity change, both directions: at the top concentration.
Procedure, shortened: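 Compounds titrated against spleen-homogenate alpha-glucosidase, pH 5.0, 1 mM 4-MU-glucoside substrate, 37 C for 40 min. Fluorescence after pH 10 stop, normalised to no-enzyme and enzyme controls; Hill-equation AC50.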
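For Potency in this document: fluorescence of 4-methylumbelliferone released from a fluorogenic glucopyranoside substrate at pH 5.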
For activity change, both directions in this document: 0% is about no effect.
Potency is read from the fitted curve at half-maximal effect.

Row | SMILES | activity change, both directions | Potency
1 | CC(C)CNc1c(N)n(CC(C)C)c(=O)[nH]c1=O | 0.596% [at 31.5 µM] | –
2 | O=c1cc(-c2ccccc2)[nH]c2[nH]n(-c3ccccc3)c(=O)c12 | 3.33% | –
3 | Cc1ccc(S(=O)(=O)N2CCOCC2)cc1C | -0.759% | –
4 | CCCN1CNc2c(c(=O)[nH]c(=S)n2CCc2ccc3c(c2)OCCO3)C1 | – | 15.8 µM (active)
5 | COc1cc(NC(=O)CN2CCN(c3ccccc3F)CC2)c(C)cc1[N+](=O)[O-] | 7.53% [at 31.5 µM] | –
6 | CCC(C)Nc1nc(-c2cccc(OC)c2O)nc2ccccc12 (stereo unspecified) | 2.75% | –
7 | CCCN1CNc2c(c(=O)[nH]c(=S)n2CCc2cccc(C)c2C)C1 | – | 12.6 µM (active)
8 | CCCN1CNc2c(c(=O)[nH]c(=S)n2Cc2ccc(OC)c(OC)c2)C1 | – | 12.6 µM (active)
9 | CC(=O)Nc1cccc2c1C(=O)NC2=O | -1.43% [at 31.5 µM] | –
10 | Cc1ccc2nc(-c3ccccc3N)[nH]c2c1 | 24.5% | –
11 | CC1CC(C)CN(CC(=O)N2c3ccccc3CCc3ccccc32)C1 (stereo unspecified) | -1.9% | –
12 | C=CCn1c2ccccc2c2nnc(SCC(=O)NC(C(=O)OC)C(C)C)nc21 (stereo unspecified) | 5.38% [at 31.5 µM] | –
13 | COc1ccccc1N1CCN(C(c2cccs2)C(C)NC(=O)c2cccs2)CC1 (stereo unspecified) | -1.51% [at 31.5 µM] | –
14 | Cc1nc(-n2nnc(CO)c2CO)nc2c1CCC2 | 9.14% | –
15 | CCC(C)NC(=O)CCC(=O)Nc1ccc2nc(N3CCOCC3)cc(C)c2c1 (stereo unspecified) | 20.8% [at 31.5 µM] | –
16 | COc1ccc(/C=c2\s/c(=C/C(=O)c3ccc(C)cc3)[nH]c2=O)cc1OC | -4.47% [at 31.5 µM] | –
17 | O=C(NC(C(=O)c1ccccc1)n1ccc(=O)[nH]c1=O)c1ccccc1 (stereo unspecified) | -4.26% [at 31.5 µM] | –
18 | COc1cc(/C=C/c2ccc3ccccc3n2)cc(OC)c1O | 2.21% | –

Row | SMILES | activity change, both directions | Potency
19 | O=C(c1ccccc1)N1CCN(S(=O)(=O)c2ccccc2)CC1 | 1.54% | –
20 | CCCN1CNc2c(c(=O)[nH]c(=S)n2CCC(C)(C)C)C1 | -6.13% | –
21 | Cc1cnc(C(=O)Nc2cc(S(=O)(=O)N3CCOCC3)ccc2N2CCN(C)CC2)cn1 | -28% | –
22 | Cc1sc(-c2cc3cc(Cl)ccc3oc2=O)nc1-c1ccccc1 | 6.22% | –
23 | CC(=O)c1ccc(N2CCN(S(=O)(=O)c3ccc4c(c3)C(=O)OC4)CC2)cc1 | -1.65% | –
24 | NC(=NCc1ccccc1)NC(=O)c1nc(Cl)c(N)nc1N | -54% | –
25 | Cn1cnc2c(NCc3ccccc3)nc(NCCO)nc21 | -19.8% | –
26 | CC(=O)c1ccc(N2CCN(S(=O)(=O)c3ccc4c(c3)OCC(=O)N4)CC2)cc1 | -10.1% | –
27 | CCc1sc(-c2cc3ccccc3oc2=O)nc1-c1cc(C)ccc1C | – | 31.6 µM (active)
28 | O=S(=O)(c1cccc(Cl)c1)N1CCOCC1 | -1.48% | –
29 | CC1CCc2nc(-c3cc4ccc(O)cc4oc3=O)sc2C1 (stereo unspecified) | 17.6% | –
30 | COc1ccc(CCn2c3c(c(=O)[nH]c2=O)C(NC(=O)c2cccs2)(C(F)(F)F)C(=O)N3)cc1OC (stereo unspecified) | 4.85% [at 31.5 µM] | –
31 | CCOC(=O)c1cc2c(=O)n3cccc(C)c3nc2n(CCCOC)c1=NC(=O)c1cccnc1 | 7.03% [at 31.5 µM] | –
32 | COc1ccc(CCn2cc(C#N)c(=O)[nH]c2=O)cc1OC | -2.91% [at 31.5 µM] | –
33 | CC(=O)N1CCN(c2ccc(NS(=O)(=O)c3ccc4c(c3)CC(=O)N4)cc2)CC1 | -25.7% [at 132 µM] | –
34 | CC(=O)c1ccc(N2CCN(S(=O)(=O)c3ccc4c(c3)CCCN4C(C)=O)CC2)cc1 | 1.99% | –
35 | COc1ccc(-c2cc(=O)c(C(=O)c3ccc(C)cc3)n[nH]2)cc1 | 0.947% [at 31.5 µM] | –
36 | Cc1ccccc1-n1c(N)cc(=O)[nH]c1=S | 0.384% [at 31.5 µM] | –
